# According to PubChem BioAssay (Tox21):
# Inconclusive results are not listed. Where a call stands in place of a potency, no number is given. Calls of active or inactive are those of the source. Unless noted, the call rests on the fitted dose curve.
# Assays:
# [1] = Nuclear factor erythroid 2-related factor 2/antioxidant responsive element (Nrf2/ARE) small molecule agonists: qHTS cell viability counter screen in human keratinocytes (AID 1919968; active means well fitted curve in the direction sought with a large enough effect in the repeat runs; an effect the other way counts as inactive or inconclusive; further: nearly all actives have a fitted effect of over 55% in size)
# Outline: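 Stably transfected HaCaT (KeratinoSens), 1,500/well. Test agents in DMSO were applied for 23 h, 37 C/5% CO2. CellTiter-Fluor was incubated 1 h before the fluorescence read.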
# [2] = Nuclear factor erythroid 2-related factor 2/antioxidant responsive element (Nrf2/ARE) small molecule agonists: luciferase reporter gene qHTS assay in human keratinocytes (AID 1919969); further: nearly all actives have a fitted effect of over 35% in size
# [3] = molecular target: Gonadotropin-releasing hormone receptor (Homo sapiens) (UniProt P30968); test: Human gonadotropin-releasing hormone receptor (GnRHR) small molecule agonists, calcium flux assay in GnRHR-HEK293 cells (AID 1920063); further: nearly all actives have a fitted effect of over 35% in size
# Sequence of Gonadotropin-releasing hormone receptor (Homo sapiens) (P30968 whole entry, looked up): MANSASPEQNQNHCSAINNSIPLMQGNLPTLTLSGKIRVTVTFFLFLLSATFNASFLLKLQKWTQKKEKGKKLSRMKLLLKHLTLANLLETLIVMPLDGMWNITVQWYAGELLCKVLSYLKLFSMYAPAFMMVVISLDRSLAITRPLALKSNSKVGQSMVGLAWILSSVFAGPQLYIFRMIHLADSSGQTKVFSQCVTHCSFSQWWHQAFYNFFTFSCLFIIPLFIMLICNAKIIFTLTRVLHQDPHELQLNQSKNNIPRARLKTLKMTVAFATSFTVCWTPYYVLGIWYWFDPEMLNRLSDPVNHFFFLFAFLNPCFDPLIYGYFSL
# Outline: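 Stable human GnRHR HEK293 line. 18 h plating, then calcium dye for 1 h at 37 C. Agonist-mode compound addition from DMSO stocks; fluorescence monitored 3 min.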
# [4] = molecular target: KiSS-1 receptor (Homo sapiens) (UniProt Q969F8); test: Human kisspeptin (KISS1R) small molecule agonists, calcium flux assay in KISS1R-HEK293 cells (AID 1920064; active means well fitted curve in the direction sought with a large enough effect in the repeat runs; an effect the other way counts as inactive or inconclusive)
# Sequence of KiSS-1 receptor (Homo sapiens) (Q969F8 whole entry, looked up): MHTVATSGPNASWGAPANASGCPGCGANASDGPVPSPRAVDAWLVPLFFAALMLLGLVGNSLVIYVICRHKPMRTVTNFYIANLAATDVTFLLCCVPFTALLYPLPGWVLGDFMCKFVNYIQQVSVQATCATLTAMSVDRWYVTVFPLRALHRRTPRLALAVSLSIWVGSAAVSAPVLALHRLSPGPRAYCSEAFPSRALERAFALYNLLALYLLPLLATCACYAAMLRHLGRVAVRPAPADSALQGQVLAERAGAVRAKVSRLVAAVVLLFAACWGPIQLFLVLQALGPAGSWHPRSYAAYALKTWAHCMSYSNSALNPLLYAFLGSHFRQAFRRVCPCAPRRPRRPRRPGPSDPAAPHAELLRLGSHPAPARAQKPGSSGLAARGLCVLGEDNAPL
# Outline: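 After overnight (18 h) culture at 37 C/5% CO2, human KISS1R-HEK293 cells received calcium dye for 1 h, then test compound; emission at 540 nm (excitation 480 nm) was tracked for 3 min.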
# [5] = G protein-coupled receptor (GPCR) small molecule agonists, calcium flux assay: HEK293 wild type cell line counter screen (AID 1920065)
# Outline: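 Following 18 h incubation at 37 C/5% CO2, plates got calcium dye for 1 h; compounds, ATP or DMSO were then pinned in and fluorescence followed kinetically (480/540 nm).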
# [6] = p53 small molecule agonists, cell-based qHTS assay with human liver microsomes (AID 1963577)
# Outline: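 Cells carrying a p53-responsive bla reporter were rested 5 h (37 C, 5% CO2) before compound transfer. Human liver microsomes plus NADPH, 0.5 mg/mL final apiece, supplied metabolism during the 16 h 37 C exposure.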
# [7] = p53 small molecule agonists, cell-based qHTS assay with rat liver microsomes (AID 1963578)
# Outline: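 Fluorescence from a beta-lactamase reporter under a p53 response element was measured after cells had been incubated 16 h at 37 C with test compound and rat liver microsomes plus NADPH (0.5 mg/mL final each).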
# [8] = p53 small molecule agonists, cell-based qHTS assay with human liver microsomes: qHTS cell viability counter screen (AID 1963579); further: nearly all actives have a fitted effect of over 45% in size
# Outline: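 Seed p53RE-bla cells at 4,000 per well; incubate 5 h at 37 C; add compound, human liver microsomes and NADPH; incubate 16 h at 37 C; add CellTiter-Glo; after 30 min at room temperature, read luminescence.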
# [9] = p53 small molecule agonists, cell-based qHTS assay with rat liver microsomes: qHTS cell viability counter screen (AID 1963580); further: nearly all actives have a fitted effect of over 45% in size
# Outline: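 Counter screen for cytotoxicity under metabolic activation: rat liver microsomes and NADPH, 0.5 mg/mL final each, added with compounds to p53RE-bla HCT-116 cells; 16 h at 37 C, then ATP luminescence read.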
# [10] = p53 small molecule agonists, cell-based qHTS assay: qHTS cell viability counter screen (AID 1963581); further: nearly all actives have a fitted effect of over 45% in size
# Outline: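 qHTS counter screen: 16 h compound exposure at 37 C of p53RE-bla HCT-116 cells (4,000 per well, seeded 5 h prior), cell viability by ATP luminescence.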
# [11] = p53 small molecule agonists, cell-based qHTS assay (AID 1963582; active means well fitted activation curve with a large enough effect in the signal ratio in the repeat runs, not every such curve was filed as active; the % refers to the signal ratio)
# Outline: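 Measured: fluorescence from cleaved LiveBLAzer substrate. System: p53RE-bla cells, 16 h compound treatment at 37 C, 2 h substrate step at room temperature.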
# [12] = molecular target: 5-hydroxytryptamine receptor 2A (Homo sapiens) (UniProt P28223); test: 5-hydroxytryptamine receptor 2A (HTR2A) small molecule antagonists, cell-based qHTS assay (AID 1963586); further: nearly all actives have a fitted effect of over 45% in size; further: potency means the concentration at half of the fitted maximal effect
# Sequence of 5-hydroxytryptamine receptor 2A (Homo sapiens) (P28223 whole entry, looked up): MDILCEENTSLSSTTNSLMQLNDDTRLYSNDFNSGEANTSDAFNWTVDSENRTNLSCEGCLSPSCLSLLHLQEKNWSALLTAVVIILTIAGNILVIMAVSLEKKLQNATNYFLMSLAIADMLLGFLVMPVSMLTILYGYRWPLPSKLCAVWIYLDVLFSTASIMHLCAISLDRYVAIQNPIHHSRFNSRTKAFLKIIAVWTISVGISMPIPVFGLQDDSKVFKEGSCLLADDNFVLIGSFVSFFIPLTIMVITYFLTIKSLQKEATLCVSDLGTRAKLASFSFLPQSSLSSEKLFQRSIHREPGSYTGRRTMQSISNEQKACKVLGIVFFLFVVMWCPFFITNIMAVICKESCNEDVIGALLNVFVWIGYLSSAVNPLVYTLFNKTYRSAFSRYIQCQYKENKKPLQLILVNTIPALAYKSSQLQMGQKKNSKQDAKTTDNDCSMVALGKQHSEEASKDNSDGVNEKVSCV
# Outline: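 CHO cells stably expressing human HTR2A were plated for 18 h at 37 C, then loaded with calcium dye for 1 h. Compounds were preincubated 5 min at room temperature before DOI (4 nM solution) was added. Kinetic fluorescence was read for 3 min.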
# [13] = molecular target: 5-hydroxytryptamine receptor 2A (Homo sapiens) (UniProt P28223); test: 5-hydroxytryptamine receptor 2A (HTR2A) small molecule agonists, cell-based qHTS assay (AID 1963587); further: nearly all actives have a fitted effect of over 30% in size
# Outline: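 HTR2A-CHO cells, plated 18 h at 37 C/5% CO2, dye-loaded 1 h at 37 C; compounds in DMSO added by pin tool (agonist mode). Intracellular calcium flux read as kinetic fluorescence on FDSS over 2 min at 1 s intervals.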
# [14] = molecular target: Muscarinic acetylcholine receptor M1 (Homo sapiens) (UniProt P11229); test: Cholinergic receptor muscarinic 1 (CHRM1) small molecule antagonists, cell-based qHTS assay (AID 1963588); further: nearly all actives have a fitted effect of over 40% in size
# Sequence of Muscarinic acetylcholine receptor M1 (Homo sapiens) (P11229 whole entry, looked up): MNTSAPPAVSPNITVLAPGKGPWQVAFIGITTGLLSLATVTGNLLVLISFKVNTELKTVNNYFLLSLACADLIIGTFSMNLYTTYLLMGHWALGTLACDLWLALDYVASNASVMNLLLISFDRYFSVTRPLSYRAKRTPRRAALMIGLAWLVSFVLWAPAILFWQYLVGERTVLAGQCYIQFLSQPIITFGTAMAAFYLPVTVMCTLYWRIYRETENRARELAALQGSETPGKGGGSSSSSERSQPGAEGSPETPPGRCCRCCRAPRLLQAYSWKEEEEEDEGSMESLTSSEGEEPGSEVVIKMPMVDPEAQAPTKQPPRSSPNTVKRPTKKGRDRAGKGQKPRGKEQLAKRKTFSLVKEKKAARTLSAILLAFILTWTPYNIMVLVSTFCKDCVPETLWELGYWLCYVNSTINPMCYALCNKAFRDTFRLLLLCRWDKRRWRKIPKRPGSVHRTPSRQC
# Outline: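 Compounds were tested at 15 concentrations in three independent runs. Dye-loaded CHRM1-CHO cells were exposed 5 min at room temperature before stimulation by acetylcholine added at 50nM. Intracellular calcium was read kinetically on FDSS for 3 min.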
# [15] = molecular target: Muscarinic acetylcholine receptor M1 (Homo sapiens) (UniProt P11229); test: Cholinergic receptor muscarinic 1 (CHRM1) small molecule agonists, cell-based qHTS assay (AID 1963589); further: nearly all actives have a fitted effect of over 35% in size
# Outline: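 Kinetic fluorescence (1 s intervals) of calcium-sensitive dye in human M1 CHO cells after compound addition; cells pre-incubated 18 h at 37 C/5% CO2 and dye-loaded 1 h.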
# [16] = cAMP Responsive Elements (CRE) small molecule agonists, cell-based qHTS assay (AID 1963590)
# Outline: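 Test agents in DMSO were incubated 3 h at 37 C/5% CO2 with CRE-bla HEK 293T cells seeded 18 h earlier; LiveBLAzer B/G FRET substrate was added and read after 2 h at room temperature.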
# [17] = cAMP Responsive Elements (CRE) small molecule antagonists, cell-based qHTS assay (AID 1963591; active means well fitted inhibition curve with a large enough effect in the signal ratio in the repeat runs, not every such curve was filed as active; the % refers to the signal ratio)
# Outline: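 Reporter line CRE-bla HEK 293T in dialyzed-FBS DMEM; cells preincubated 18 h, treated 3 h with compound plus NKH477 (0.25 uM final); LiveBLAzer FRET, 2 h RT.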
# [18] = molecular target: Beta-2 adrenergic receptor (Homo sapiens) (UniProt P07550); test: Adrenergic beta2 receptor (ADRB2) small molecule antagonists, cell-based qHTS assay (AID 1963592); further: series mostly up to about 92 µM; nearly all actives have a fitted effect of over 50% in size
# Sequence of Beta-2 adrenergic receptor (Homo sapiens) (P07550 whole entry, looked up): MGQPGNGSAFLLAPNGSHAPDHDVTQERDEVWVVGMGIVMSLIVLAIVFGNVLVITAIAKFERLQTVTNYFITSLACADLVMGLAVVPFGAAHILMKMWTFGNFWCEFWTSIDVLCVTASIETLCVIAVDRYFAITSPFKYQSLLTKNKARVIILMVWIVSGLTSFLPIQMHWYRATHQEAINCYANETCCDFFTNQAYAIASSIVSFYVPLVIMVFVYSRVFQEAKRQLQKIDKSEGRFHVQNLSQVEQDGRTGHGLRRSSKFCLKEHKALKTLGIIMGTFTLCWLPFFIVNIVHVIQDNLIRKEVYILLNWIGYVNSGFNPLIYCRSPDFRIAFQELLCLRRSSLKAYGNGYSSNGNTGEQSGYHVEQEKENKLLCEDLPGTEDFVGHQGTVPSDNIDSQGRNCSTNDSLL
# Outline: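 Assay format: CHO-ADRB2 cells, 18-20hr seeding at 37C/5% CO2, then compound plus 1nM isoproterenol agonist mix for 0.5hr RT. Homogeneous time-resolved fluorescence cAMP detection after 1hr, expressed as 665/615 nm ratio.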
# [19] = molecular target: Beta-2 adrenergic receptor (Homo sapiens) (UniProt P07550); test: Adrenergic beta2 receptor (ADRB2) small molecule agonists, cell-based qHTS assay (AID 1963593);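 further: CHO cells stably overexpressing human ADRB2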
# Outline: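 CHO cells stably over-expressing ADRB2 were plated overnight at 37C, then dosed with compounds plus a stimulation mix containing 100uM IBMX and 25uM Ro-20-1724 for 0.5hr at room temperature. cAMP was measured by HTRF competition, 1hr.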
# [20] = molecular target: D(2) dopamine receptor (Homo sapiens) (UniProt P14416); test: Dopamine D2 receptor (DRD2) small molecule agonists, cell-based qHTS assay (AID 1963594); further: nearly all actives have a fitted effect of over 35% in size
# Sequence of D(2) dopamine receptor (Homo sapiens) (P14416 whole entry, looked up): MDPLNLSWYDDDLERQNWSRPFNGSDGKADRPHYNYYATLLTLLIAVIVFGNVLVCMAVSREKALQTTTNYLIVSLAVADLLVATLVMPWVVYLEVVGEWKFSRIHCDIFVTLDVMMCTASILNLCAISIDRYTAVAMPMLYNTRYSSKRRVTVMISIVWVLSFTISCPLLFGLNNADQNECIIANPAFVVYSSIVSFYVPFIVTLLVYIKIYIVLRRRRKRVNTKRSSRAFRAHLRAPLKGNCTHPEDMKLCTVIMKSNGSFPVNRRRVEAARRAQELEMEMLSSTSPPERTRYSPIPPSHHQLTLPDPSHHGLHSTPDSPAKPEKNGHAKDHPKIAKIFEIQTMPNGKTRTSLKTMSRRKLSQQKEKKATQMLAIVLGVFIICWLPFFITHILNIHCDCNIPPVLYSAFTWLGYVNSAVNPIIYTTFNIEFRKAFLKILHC
# Outline: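 HEK293 cells stably expressing DRD2 were cultured 24 h at 37 C, then given Ro20-1724 (0.1 mM final) and compounds for 10 min at room temperature. NKH477 (200nM) was then added for 30 min. cAMP was read by HTRF.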
Compound,Potency [1],Potency [2],Potency [3],Potency [4],Potency [5],Potency [6],Potency [7],Potency [8],Potency [9],Potency [10],Potency [11],Potency [12],Potency [13],Potency [14],Potency [15],Potency [16],Potency [17],Potency [18],Potency [19],Potency [20]
O=C[O][Al]([O]C=O)[O]C=O,inactive,inactive,inactive,inactive,inactive,inactive,inactive,inactive,inactive,inactive,inactive,inactive,inactive,inactive,inactive,inactive,inactive,inactive,inactive,inactive
[Cl][Nd]([Cl])[Cl],inactive,inactive,inactive,inactive,inactive,inactive,inactive,inactive,inactive,inactive,inactive,inactive,inactive,inactive,inactive,inactive,inactive,inactive,inactive,inactive
CC(C)C(=O)OCCOc1ccccc1,inactive,inactive,inactive,inactive,inactive,inactive,inactive,inactive,inactive,inactive,inactive,inactive,inactive,inactive,inactive,inactive,inactive,inactive,inactive,inactive
CCc1ccc(Br)cc1,inactive,inactive,inactive,inactive,inactive,inactive,inactive,inactive,inactive,inactive,inactive,inactive,inactive,inactive,inactive,inactive,inactive,inactive,inactive,inactive
CCCc1ccc(N)cc1,inactive,inactive,inactive,inactive,inactive,inactive,inactive,inactive,inactive,inactive,inactive,inactive,inactive,inactive,inactive,inactive,inactive,inactive,inactive,inactive
C[n+]1ccn(Cc2ccccc2)c1,inactive,inactive,inactive,inactive,inactive,inactive,inactive,inactive,inactive,inactive,inactive,inactive,inactive,inactive,inactive,inactive,inactive,inactive,inactive,inactive
Cc1nc(C)c(C)nc1C,inactive,inactive,inactive,inactive,inactive,inactive,inactive,inactive,inactive,inactive,inactive,inactive,inactive,inactive,inactive,inactive,inactive,inactive,inactive,inactive
NC(=O)c1ccc([N+](=O)[O-])cc1Cl,inactive,inactive,inactive,inactive,inactive,inactive,inactive,inactive,inactive,inactive,inactive,inactive,inactive,inactive,inactive,inactive,inactive,inactive,inactive,inactive
CC(=O)c1ccc2ccccc2c1,inactive,inactive,inactive,inactive,inactive,inactive,inactive,inactive,inactive,inactive,inactive,inactive,inactive,inactive,inactive,inactive,inactive,inactive,inactive,inactive
C=CC(=O)CC,inactive,inactive,inactive,inactive,inactive,inactive,inactive,inactive,inactive,inactive,inactive,inactive,inactive,inactive,inactive,inactive,inactive,inactive,inactive,inactive
CSCCC=O,inactive,inactive,inactive,inactive,inactive,inactive,inactive,inactive,inactive,inactive,inactive,inactive,inactive,inactive,inactive,inactive,inactive,inactive,inactive,inactive
CC1=CCC(O)(C(C)C)CC1 (stereo not given),inactive,inactive,inactive,inactive,inactive,inactive,inactive,inactive,inactive,inactive,inactive,inactive,inactive,inactive,inactive,inactive,inactive,inactive,inactive,inactive
C(/C=C/C=C/Nc1ccccc1)=Nc1ccccc1,inactive,inactive,inactive,inactive,inactive,inactive,inactive,inactive,inactive,inactive,inactive,inactive,inactive,inactive,inactive,inactive,inactive,inactive,inactive,inactive
CC(=O)OCC1=C(C(=O)O)N2C(=O)[C@@H](NC(=O)Cc3cccs3)[C@H]2SC1,inactive,inactive,inactive,inactive,inactive,inactive,inactive,inactive,inactive,inactive,inactive,inactive,inactive,inactive,inactive,inactive,inactive,inactive,inactive,inactive
CCCCCCCC(OC)OC,inactive,inactive,inactive,inactive,inactive,inactive,inactive,inactive,inactive,inactive,inactive,inactive,inactive,inactive,inactive,inactive,inactive,inactive,inactive,inactive
CC1=C(O)C(=O)OC1C (stereo not given),inactive,inactive,inactive,inactive,inactive,inactive,inactive,inactive,inactive,inactive,inactive,inactive,inactive,inactive,inactive,inactive,inactive,inactive,inactive,inactive
CC(CC=O)CC(C)(C)C (stereo not given),inactive,inactive,inactive,inactive,inactive,inactive,inactive,inactive,inactive,inactive,inactive,inactive,inactive,inactive,inactive,inactive,inactive,inactive,inactive,inactive
CC1=CC(=O)[C@H]2C[C@@H]1C2(C)C,inactive,inactive,inactive,inactive,inactive,inactive,inactive,inactive,inactive,inactive,inactive,inactive,inactive,inactive,inactive,inactive,inactive,inactive,inactive,inactive
C=CCCCCCCCCC(=O)OCCCC,inactive,inactive,inactive,inactive,inactive,inactive,inactive,inactive,inactive,inactive,inactive,inactive,inactive,inactive,inactive,inactive,inactive,inactive,inactive,inactive
C/C=C/C(=O)C1=C(C)C=CCC1(C)C,inactive,inactive,inactive,inactive,inactive,inactive,inactive,inactive,inactive,inactive,inactive,inactive,inactive,inactive,inactive,inactive,inactive,inactive,inactive,inactive
O=Cc1cc2ccccc2o1,inactive,inactive,inactive,inactive,inactive,inactive,inactive,inactive,inactive,inactive,inactive,inactive,inactive,inactive,inactive,inactive,inactive,inactive,inactive,inactive
NC(=O)c1ccccc1Cl,inactive,inactive,inactive,inactive,inactive,inactive,inactive,inactive,inactive,inactive,inactive,inactive,inactive,inactive,inactive,inactive,inactive,inactive,inactive,inactive
CN(C)CCCNCCCN(C)C,inactive,inactive,inactive,inactive,inactive,inactive,inactive,inactive,inactive,inactive,inactive,inactive,inactive,inactive,inactive,inactive,inactive,inactive,inactive,inactive
c1ccc(CNCc2ccccc2)cc1,inactive,inactive,inactive,inactive,inactive,inactive,inactive,inactive,inactive,inactive,inactive,8.4 µM (active),inactive,inactive,inactive,inactive,inactive,inactive,inactive,inactive
Clc1cc(Cl)c(Cl)c(Cl)c1Cl,inactive,inactive,inactive,inactive,inactive,inactive,inactive,inactive,inactive,inactive,inactive,inactive,inactive,inactive,inactive,inactive,inactive,inactive,inactive,inactive
CCOC(=O)c1ccc(OCCN2C[C@H](O)[C@@H](O)[C@H](O)[C@H]2CO)cc1,inactive,inactive,inactive,inactive,inactive,inactive,inactive,inactive,inactive,inactive,inactive,inactive,inactive,inactive,inactive,inactive,inactive,inactive,inactive,inactive
O=S(=O)(O)c1cc(O)c(O)c(S(=O)(=O)O)c1,inactive,inactive,inactive,inactive,inactive,inactive,inactive,inactive,inactive,inactive,inactive,inactive,inactive,inactive,inactive,inactive,inactive,inactive,inactive,inactive
